Source: PubChem BioAssay (NCATS)
Calls of active or inactive are those of the source. How the calls were made is not given here.

system: HIV-1 nucleocapsid protein NCp7 (binding to TG oligonucleotide); test: HIV Nucleocapsid (AID 346); settings: HIV-1 NC / fluorescein-TGTGTGTG probe, fluorescence polarization;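 further: potency is for inhibitors that block NC binding and lower polarization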
How it was run: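 10 nM TG4xF probe with 100 nM nucleocapsid protein in high-salt Hepes pH 7.5 (250mM NaCl) containing 1uM ZnCl2 and reducing agents. Compound inhibition of binding was read as fluorescein polarization after 1 hr at room temperature.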
Potency means the concentration at half of the fitted maximal effect.

Structure (SMILES)	Potency
N#Cc1cccc(NC(=O)N2CCCC3(CCN(C(=O)c4cc(C(F)(F)F)cc(C(F)(F)F)c4)CC3)C2)c1	> 20 µM (inactive)
CN(C)C(=O)c1ccc(-c2ccc3ncnc(Nc4ccccc4)c3c2)cc1	> 20 µM (inactive)
CCNc1ncc2nc(-c3cccs3)c(=O)n(C[C@H]3CCCO3)c2n1	> 20 µM (inactive)
CN(C)Cc1ccccc1-c1nccc(Nc2ccc(F)cc2)n1	> 20 µM (inactive)
CC(=O)NCCNc1nc(-c2c(C)noc2C)nc2ccccc12	> 20 µM (inactive)
COCC(=O)N1CCC2(CCCN(c3ccccc3)C2)CC1	> 20 µM (inactive)
CS(=O)(=O)N1CCC2(CCCN(Cc3ccc(C#N)cc3)C2)CC1	> 20 µM (inactive)
c1cncc(-c2nccc(-n3ccnc3)n2)c1	> 20 µM (inactive)
CN1CCN(c2nc(-c3ccoc3)nc3ccccc23)CC1	> 20 µM (inactive)
CNc1nc(-c2cccc(NS(C)(=O)=O)c2)nc2ccccc12	> 20 µM (inactive)
CN1CCN(c2ncncc2-c2ccccc2Cl)CC1	> 20 µM (inactive)
CN1CCN(c2ncncc2-c2ccccc2C(F)(F)F)CC1	> 20 µM (inactive)
CN(Cc1ccco1)c1ncnc2ccc(-c3cccnc3)cc12	> 20 µM (inactive)
COc1ccc(NC(=O)N2CC3(CCN(C(=O)c4cccn4C)CC3)C2)cc1	> 20 µM (inactive)
O=C(Nc1cccc(F)c1)N1CC[C@@]2(CCCN(C(=O)c3cccc(F)c3)C2)C1	> 20 µM (inactive)
N#Cc1cccc(-c2nc(NCc3ccccc3)c3ccccc3n2)c1	> 20 µM (inactive)
CN(C)c1ccc(-c2nc(NCCc3cnc[nH]3)c3ccccc3n2)cc1	> 20 µM (inactive)
CS(=O)(=O)Nc1cccc(-c2cncnc2-n2ccnc2)c1	> 20 µM (inactive)
O=S(=O)(c1ccccc1)N1CCC2(CCCN(C(c3ccccc3)c3ccccc3)C2)CC1	> 20 µM (inactive)
COc1ccc(Oc2ncc3nc(C)c(=O)n(C4CC4)c3n2)cc1	> 20 µM (inactive)

Structure (SMILES)	Potency
CCNc1ncc2nc(-c3cc(F)cc(F)c3)c(=O)n(CCc3ccccc3)c2n1	> 20 µM (inactive)
Cc1ccccc1-c1cncnc1N1CCN(C)CC1	> 20 µM (inactive)
N#Cc1cccc(NC(=O)N2CC[C@@]3(CCCN(C(=O)c4ccco4)C3)C2)c1	> 20 µM (inactive)
O=C(Oc1ccccc1)N1CCC[C@@]2(CCN(c3ccccn3)C2)C1	> 20 µM (inactive)
FC(F)(F)c1ccccc1-c1cc(NCc2cccs2)ncn1	> 20 µM (inactive)
CN(C)c1ncc2nc(-c3cc(F)cc(F)c3)c(=O)n(-c3ccccc3)c2n1	> 4 µM (inactive)
COc1ccc(CNc2cc(-c3ccoc3)ncn2)c(OC)c1	> 20 µM (inactive)
CC(=O)N1CCC[C@@]2(CCN(C(c3ccccc3)c3ccccc3)C2)C1	> 20 µM (inactive)
CC(=O)N1CCC2(CCCN(C(=O)Nc3cccc(C#N)c3)C2)CC1	> 20 µM (inactive)
COCCn1c(=O)c(-c2cccc(C#N)c2)nc2cnc(OC)nc21	> 20 µM (inactive)
COc1cccc(-c2cncnc2NCc2ccccc2)c1	> 20 µM (inactive)
COc1ccccc1CN1CC2(CCN(C(=O)c3cccc(F)c3)CC2)C1	> 20 µM (inactive)
O=c1c(-c2cccs2)nc2cnc(N3CCOCC3)nc2n1-c1ccccc1	> 20 µM (inactive)
O=C(c1cc(C(F)(F)F)cc(C(F)(F)F)c1)N1CCC[C@@]2(CCN(c3ccccc3)C2)C1	> 20 µM (inactive)
O=C(Nc1cccc(F)c1)N1CCC2(CCNCC2)CC1	> 20 µM (inactive)
O=c1c(-c2ccc(Cl)cc2)nc2cncnc2n1Cc1ccccc1Cl	> 20 µM (inactive)
COCCn1c(=O)c(-c2ccc(OC)cc2)nc2cnc(Nc3cccc(OC)c3)nc21	8.97 µM (active)
COc1cccc(Cn2c(=O)c(C)nc3cnc(OCc4ccccc4)nc32)c1	> 20 µM (inactive)
CN(C)Cc1ccccc1-c1cc(NCc2ccccc2)ncn1	> 20 µM (inactive)
